ALR H2O2 inh – blocks human ALR sulfhydryl oxidase activity. P55789. AID 485317. inhibition, % (no concentration beside the values). 290,000 tested, 3.8% active. purified ALR, DTT oxidation, H2O2 HRP-luminol luminescence;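 active = mean replicate inhibition above about 79%, with every replicate also reaching it, limit read from the data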
NRP1-CendR mod – alters CendR peptide binding to human NRP-1; inhibition, % at 25 µM; FAM-RPARPAR peptide binding to NRP-1, fluorescence polarization; O14786; 360,000 tested, 0.85% active;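 active = inhibition or corrected inhibition above about 18%, plus a signal ratio from 0.5 to 1.5, limit read from the data, passing the limit was not always enough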
PglD inh – blocks C. jejuni PglD acetyltransferase activity. purified PglD enzyme, DTNB colorimetric CoA detection. inhibition, % at 12.5 µM. 360,000 tested, 0.098% active. AID 602405; in the data active = inhibition above about 16%, passing the limit was not always enough
ARNT-TACC3 inh – disrupts binding between human ARNT and TACC3. Q9Y6A5. AlphaScreen His-ARNT PAS-B/GST-TACC3 binding, luminescence; TACC3 fragment carries E629A point mutation. inhibition, % at 9.99 µM. 390,000 tested, 0.66% active. AID 623870;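 active = mean inhibition of replicates at least 50% and at least half of replicates each reaching 50%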;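 note: 0% = complete ARNT plus TACC3 wells and 100% = ARNT alone without TACC3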
ERp5 inh – ERp5 (human) disulfide isomerase inhibition. Q15084. ERp5 insulin aggregation, absorbance 650 nm, 90 min. inhibition, % at 9.99 µM. 350,000 tested, 0.05% active;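 active = mean replicate inhibition above about 25%, with every replicate also reaching it, limit read from the data, passing the limit was not always enough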
Target sequence (Q15084 whole entry, looked up): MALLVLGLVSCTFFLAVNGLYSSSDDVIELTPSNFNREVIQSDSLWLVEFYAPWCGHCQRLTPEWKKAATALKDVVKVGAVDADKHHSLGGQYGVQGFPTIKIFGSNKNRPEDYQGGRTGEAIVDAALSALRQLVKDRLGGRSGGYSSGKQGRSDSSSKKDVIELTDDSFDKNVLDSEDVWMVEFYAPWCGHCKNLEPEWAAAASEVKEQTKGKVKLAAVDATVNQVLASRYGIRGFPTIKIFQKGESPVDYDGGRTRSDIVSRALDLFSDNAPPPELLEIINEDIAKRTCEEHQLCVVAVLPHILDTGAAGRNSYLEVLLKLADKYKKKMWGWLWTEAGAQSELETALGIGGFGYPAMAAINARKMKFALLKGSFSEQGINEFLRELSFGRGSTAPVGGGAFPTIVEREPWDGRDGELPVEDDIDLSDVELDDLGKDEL
PDI turbidity – blocks human protein disulfide isomerase activity. P07237. PDI insulin aggregation turbidity, A650, 90 min. inhibition, % at 10 µM. 350,000 tested, 0.052% active. AID 588391;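 active = mean inhibition across replicates of 30% or more, whatever share of single replicates reach that level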
ARNT Alpha ctr – interferes with AlphaScreen signal, flagging false ARNT-TACC3 hits; shares compounds with ARNT-TACC3 inh; His-ARNT PASB-GST AlphaScreen artifact counter-screen, luminescence; AC50, µM (titrated, usually from 68 µM), for inactives: at the top dose activity change, negative = signal decrease; 1,200 tested, 50% active; AID 651705;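 active = every separate test run was called active for a drop in luminescence, with AC50 within twice the top valid dose, actives reach about 71 µM in these data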
* = called active by the depositor; x = not tested or not shown. The full list was thinned out, with hits kept by preference.

SMILES | ALR H2O2 inh | NRP1-CendR mod | PglD inh | ARNT-TACC3 inh | ERp5 inh | PDI turbidity | ARNT Alpha ctr
C[C@@H]1CN([C@H](C)CO)C(=O)Cc2cc(NC(=O)Nc3ccccc3)ccc2O[C@@H]1CN(C)S(=O)(=O)c1ccc(Cl)cc1 | x | x | x | x | -4.0 | x | x
CC(C)(C)c1ccc(C(=O)CCCSC2=C(C#N)C(c3ccco3)C3=C(CCCC3=O)N2)cc1 (centres undefined) | 3.4 | 4.0 | 0.4 | -0.7 | x | -2.7 | x
CCC(=O)NC(c1ccc(C)cc1)c1cc([N+](=O)[O-])c2cccnc2c1O (centres undefined) | -98.3 | 6.1 | -3.3 | 57.9* | x | -0.8 | 11.4µM*
CNC[C@@H]1Oc2ccc(NC(=O)CCCN(C)C)cc2CC(=O)N([C@H](C)CO)C[C@H]1C | x | x | x | x | 2.4 | x | x
Cc1ccc2nc(-c3ccccn3)c(NC3CCCC3)n2c1 | 98.8* | -14.0 | -4.9 | 60.8* | 3.6 | -3.0 | 32.2µM*
CCCC(=O)NC(c1ccco1)c1cc([N+](=O)[O-])c2cccnc2c1O (centres undefined) | 3.3 | -9.1 | x | 59.4* | 0.4 | -2.6 | 29.6µM*
Cc1ccc(-n2c(SCC(N)=O)nnc2-c2ccccn2)cc1 | 0.6 | 6.8 | -3.0 | 54.7* | x | 5.4 | -21.1%
O=C(c1ccccc1)N1[C@H](CO)[C@H](c2ccccc2)C12CN(CCC(F)(F)F)C2 | x | x | x | x | -0.1 | x | x
CCCC(=O)Nc1ccc2c(c1)OC[C@@H](C)N(Cc1ccccc1F)C[C@H](C)[C@H](OC)CN(C)C2=O | x | x | -3.1 | -8.1 | -4.3 | x | x
CCCNC(=O)N1CC2(CN(S(C)(=O)=O)C2)c2c(n(C)c3cc(OC)ccc23)[C@H]1CO | x | x | x | x | 5.8 | x | x
O=C(Nc1nnc(-c2ccc(F)cc2)o1)c1ccco1 | 95.6* | -5.6 | -1.2 | 41.7* | -2.3 | 3.3 | -25.4%
O=C(N[C@@H]1CC[C@H](CCn2cc(-c3ccccn3)nn2)O[C@H]1CO)c1cccnc1 | x | x | -2.0 | 83.8* | 1.5 | x | 44.2µM*
CN1CCN(C(=O)C[C@@H]2CC[C@H](NC(=O)c3ccc4c(c3)OCO4)[C@@H](CO)O2)CC1 | x | x | -10.7 | 1.1 | 2.2 | x | x
CCOc1ccc(Nc2nc(N)nc(CN(C)C3CCCCC3)n2)cc1 | x | -3.2 | -4.0 | 62.6* | x | -0.9 | -10.5%

Source: PubChem BioAssay
